Experimental findings from PubChem BioAssay (NCI) are described below.

This is part of a sample that, as a whole, favours compounds with a hit. Of some 83,000 tested, about 20% had one in any assay.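 Step 1: grow cells in 96-well plates. Step 2: add test compound at a single concentration. Step 3: incubate 48 h. Step 4: record percent growth.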 A number with no mark means an inactive call. Active and inactive are the calls of the source. The calls were made as follows: active = growth percent below 10; inactive = the rest.

Holding throughout (assay): NCI-60 one-dose screen, 48 h (100 = growth as untreated, 0 = no growth, -100 = all killed)
Conditions in all cases: 10 µM unless noted

Test [1] concerns T-47D breast.
Test [2] deals with BT-549 breast.
The subject of test [3] is MDA-MB-435 melanoma.
In test [4] the test system is SW-620 colon.
The test system of test [5] is MCF7 breast.
Test [6] concerns HCT-116 colon.
Test [7] concerns HCC-2998 colon.
In test [8] the test system is KM12 colon.

Take `CN(C[C@H]1Cc2c(cccc2N2CCN(c3ncccn3)CC2)CN1)[C@H]1CCCc2cccnc21`: the growth was 26.1% in test [1]; 56.9% in test [2]; 40.7% in test [3]; 31.3% in test [4]; 15.6% in test [5]; 19.6% in test [6]. Besides, the growth is 53.9% in test [7] and 43.5% in test [8].
Take `O=S1(=O)CCC(N(/N=C/c2ccco2)c2ccccc2)C1` (stereo unspecified): the growth is 103% in test [1]; 101% in test [2]; 107% in test [3]; 95.4% in test [4]; 96.4% in test [5]; 97.4% in test [6]. Further, the growth in test [7] is 97.6%; in test [8], 103%.
As for `O=C1Nc2ccc(Cl)cc2C12Nc1cc(Cl)ccc1S2` (stereo unspecified), the growth in test [1] was 33.8%; in test [2], 80%; in test [3], 91.4%; in test [4], 98.9%; in test [5], 43.4%; in test [6], 61.2%. In addition, the growth was 78.9% in test [7] and 70.7% in test [8].
`COc1ccc2c(c1)[nH]c(=O)c1c3cc(OC)ccc3cn21`: the growth in test [1] was 13.6%; in test [2], 36.8%; in test [3], -9.37% (active); in test [4], -2.37% (active); in test [5], 14.1%; in test [6] it was -89% (active). The growth is 32.1% in test [7] and -13.1% (active) in test [8].
Regarding `COc1cc(/C=C/C(=O)c2c(C)nc3ccccc3c2C)ccc1OCCCCOc1cc2c(cc1OC)C(=O)N1CCC[C@H]1C=N2`, the growth in test [1] was -64.7% (active); in test [2], -64.8% (active); in test [3], -34.8% (active); in test [4], -62.2% (active); in test [5] it was -86% (active); in test [6] it was -65.9% (active). Also, the growth in test [7] is -100% (active); in test [8], -69.7% (active).
In the case of `CCOC(=O)c1c(NS(=O)(=O)c2ccc(C)cc2)sc2c1CCC1(C2)OCCO1`, the growth in test [1] was 81.3%; in test [2], 93.8%; in test [3], 101%; in test [4] it was 90.7%; in test [5] it was 93.2%; in test [6], 95.9%. In addition, the growth in test [7] is 92%; in test [8], 88.8%.
Take `COc1ccc(-c2nc3sccn3c2/C=C/C(=O)c2cc(F)cc(F)c2)cc1`: the growth in test [1] was 40.5%; in test [2], 127%; in test [3], 94.2%; in test [4], 53.9%; in test [5], 20.3%; in test [6] it was 53.7%. The growth in test [7] is 51.3%; in test [8] it was 84.3%.
Regarding `COc1ccc(-c2cn(-c3cccc(C(=O)/C=C/c4cc(OC)c(OC)c(OC)c4)c3)c(=O)[nH]2)cc1OC`, the growth is 62.9% in test [1]; 85% in test [2]; 83.2% in test [3]; 94.5% in test [4]; 53.3% in test [5]; 63.6% in test [6]. The growth is 103% in test [7] and 70.9% in test [8].
As to `O=C(C1=Cc2cc3ccccc3n2Cc2cnnn21)c1ccccc1`, the growth in test [1] was 28.8%; in test [2], 37.5%; in test [3], -7.53% (active); in test [4], 28.5%; in test [5] it was 35.2%; in test [6], 26.7%. The growth in test [7] was 71.7%; in test [8] it was 33.8%.
In the case of `CCC(=O)Oc1ccc(/C(=C(/C)Cc2cccc(OC)c2)c2ccc(OCCN(C)C)cc2)cc1`, the growth in test [1] was 86.7%; in test [2] it was 95.7%; in test [3] it was 9.82% (active); in test [4] it was 74.2%; in test [5] it was 45.1%; in test [6] it was 71.8%. In addition, the growth in test [7] was 95.1%; in test [8] it was 86.3%.
In the case of `O=C(O)COc1ccc(-c2cssc2=S)cc1`, the growth in test [1] was 95.5%; in test [2], 116%; in test [3] it was 102%; in test [4], 107%; in test [5], 93.2%; in test [6], 109%. Also, the growth was 125% in test [7] and 109% in test [8].
As for `O=C(NCc1cn(Cc2cccc(Oc3ccccc3)c2)nn1)c1cccnc1Nc1ccc(F)cc1`, the growth is 83.1% in test [1]; 86.6% in test [2]; -11.7% (active) in test [3]; 44.7% in test [4]; 24% in test [5]; 32.8% in test [6]. The growth is 62.7% in test [7] and 34.4% in test [8].
Regarding `S=C(S)NCCc1c[nH]c2ccccc12`, the growth in test [1] is 88%; in test [2] it was 92.6%; in test [3] it was 103%; in test [4], 101%; in test [5], 94.4%; in test [6], 96.1%. For the same compound, the growth was 115% in test [7] and 96.7% in test [8].
Consider `O=C(c1c[nH]c(=O)c(-c2ccccc2)c1)c1ccccc1O`, for which the growth in test [1] was 78.4%; in test [2] it was 93.2%; in test [3] it was 96.7%; in test [4] it was 92.6%; in test [5] it was 92.6%; in test [6], 90.5%. Further, the growth in test [7] was 94.2%; in test [8] it was 89.6%.
Regarding `COc1ccc(C2=C(c3cc(OC)c(OC)c(OC)c3)C(=O)CC2)cc1`, the growth in test [1] was 60.5%; in test [2] it was 28.3%; in test [3], -19.2% (active); in test [4], 19.3%; in test [5], 16.3%; in test [6], 6.43% (active). Further, the growth in test [7] was -11.3% (active); in test [8] it was 5.46% (active).
Turning to `COC1=C(OC)C(=O)C(CCCCCCCCCC[P+](c2ccccc2)(c2ccccc2)c2ccccc2)=C(C)C1=O`, the growth in test [1] is -59% (active); in test [2], -78.9% (active); in test [3], -82.6% (active); in test [4], -13.2% (active); in test [5], -49.9% (active); in test [6], 6.18% (active). The growth was -18.3% (active) in test [7] and -37.5% (active) in test [8].
For the compound `Cc1ccc(-c2nc(C#N)c(S(=O)(=O)n3nc(-c4ccccc4)cc3N)o2)cc1`, the growth in test [1] is 18.2%; in test [2], 96.8%; in test [3], 100%; in test [4] it was 31.8%; in test [5] it was 79.5%; in test [6] it was 63%. Besides, the growth in test [7] is 112%; in test [8], 107%.
On to `Clc1ccc2c(NC3CCC(NC4CCCCC4)CC3)ccnc2c1` (stereo unspecified), for which the growth in test [1] was 48.1%; in test [2], 86.8%; in test [3], 26.8%; in test [4] it was 32.7%; in test [5], 37.8%; in test [6], 35.8%. Moreover, the growth in test [7] is 65.2%; in test [8] it was 67.2%.
Turning to `c1coc(CNc2ccnc(Nc3ccc(OCCN4CCCCC4)cc3)n2)c1`, the growth in test [1] is 91.2%; in test [2], 97.5%; in test [3] it was 95.5%; in test [4] it was 98.7%; in test [5] it was 71.4%; in test [6], 68.4%. Further, the figures for the growth in test [7] and in test [8] were 99.5% and 84.8%, respectively.
`COc1ccc(/C=C2\Oc3cc(OCCCN4CCCC4)ccc3C2=O)c(OC)c1`: the growth was 99% in test [1]; 95.4% in test [2]; 97% in test [3]; 33.5% in test [4]; 44.4% in test [5]; 10.6% in test [6]. In addition, the growth in test [7] was 86.3%; in test [8], 67.1%.
For the compound `COc1ccc(/C=C(\C#N)c2cc(OC)c3c(c2)OCO3)cc1`, the growth in test [1] is 62.3%; in test [2], 30.9%; in test [3], -17.6% (active); in test [4], 24.4%; in test [5], 17.4%; in test [6], 6.05% (active). For the same compound, the growth was 15.7% in test [7] and 5.15% (active) in test [8].
Take `O=C1/C(=C/c2ccc(Cl)cc2)CN(C(=O)CCN2CCC(=NO)CC2)C/C1=C\c1ccc(Cl)cc1`: the growth in test [1] was -37.2% (active); in test [2], -88% (active); in test [3], -94.7% (active); in test [4], -61.1% (active); in test [5], -53.3% (active); in test [6], -48% (active). Besides, the growth is -76.1% (active) in test [7] and -86.1% (active) in test [8].
For `Nc1ccc(C(=O)CSc2nc3ccccc3[nH]2)cc1`, the growth is 109% in test [1]; 94.5% in test [2]; 96.1% in test [3]; 101% in test [4]; 92.9% in test [5]; 97.3% in test [6]. Further, the growth in test [7] is 100%; in test [8] it was 103%.
With `Cc1[nH]c2ccc(F)cc2c1CCNC(=O)C1CCN(C(=O)c2ccccc2)C1` (stereo unspecified), the growth in test [1] was 69.5% [25 µM]; in test [2], 94.7% [25 µM]; in test [3], 99.3% [25 µM]; in test [4], 102% [25 µM]; in test [5] it was 90.9% [25 µM]; in test [6] it was 99.7% [25 µM]. Further, the growth is 106% [25 µM] in test [7] and 102% [25 µM] in test [8].
`O=C(Nc1cccc(-n2cc(-c3ccncc3)c(-c3ccc(Cl)c(O)c3)n2)c1)c1ccc(N2CCOCC2)c(C(F)(F)F)c1`: the growth in test [1] was 69.4%; in test [2], 63.6%; in test [3], 35.2%; in test [4], 6.29% (active); in test [5], 60.6%; in test [6] it was 29.7%. Moreover, the growth was 56.4% in test [7] and 30.6% in test [8].
Regarding `Oc1ccc(Cl)cc1-c1cc(-c2ccc(F)cc2)n[nH]1`, the growth in test [1] is 24.3%; in test [2], 84.7%; in test [3], 83%; in test [4] it was 75.5%; in test [5] it was 15.8%; in test [6], 51.5%. The growth in test [7] is 37.8%; in test [8] it was 37%.
As to `Cc1csc(NC(c2ccccc2)c2c(C)nc3ccccn23)n1` (stereo unspecified), the growth in test [1] was 86.9%; in test [2], 97%; in test [3], 102%; in test [4], 96.3%; in test [5], 94.6%; in test [6] it was 91%. Besides, the growth in test [7] is 105%; in test [8], 99.8%.
On to `O=C(Oc1ccccc1[N+](=O)[O-])C1CCCN1C(=O)OCc1ccccc1` (stereo unspecified), for which the growth in test [1] is 110%; in test [2], 89.6%; in test [3] it was 104%; in test [4] it was 105%; in test [5], 95.6%; in test [6], 87%. Moreover, the growth in test [7] was 101%; in test [8], 107%.
With `Cn1c(=O)cc(NC(=O)CN2CCN(c3cc4c(cc3F)c(=O)c(C(=O)O)cn4C3CC3)CC2)[nH]c1=O`, the growth is 107% in test [1]; 105% in test [2]; 101% in test [3]; 99.3% in test [4]; 94.2% in test [5]; 103% in test [6]. Further, the growth is 100% in test [7] and 101% in test [8].
Turning to `C=C[C@@H]1C[C@H](O)Cc2c(C)cc(C)cc2N1`, the growth was 103% in test [1]; 96.4% in test [2]; 99.3% in test [3]; 99.9% in test [4]; 93.1% in test [5]; 99.9% in test [6]. The values for the growth in test [7] and in test [8] were 94.2% and 105%, respectively.
For `Clc1cc2c(nn1)Nc1ccccc1S2`, the growth in test [1] is 85%; in test [2] it was 103%; in test [3], 98.1%; in test [4], 103%; in test [5], 85.3%; in test [6] it was 96.5%. Further, the growth in test [7] is 114%; in test [8], 102%.
As for `COC(=O)c1cc2cc(-c3ccc(OC)cc3)cnc2[nH]1`, the growth in test [1] is 34.1%; in test [2], 18.6%; in test [3], -23.7% (active); in test [4], 18.6%; in test [5], 15.9%; in test [6] it was 13.8%. Moreover, the growth was 51.1% in test [7] and 11.4% in test [8].
